# Where “and” joins values, the source holds several entries; their conditions need not be identical. Identical values can stand only once. A number with no mark means an inactive call. Records with an inconclusive call do not appear. Where a call stands in place of a potency, no number is given. Calls of active or inactive are those of the source. Unless noted, the call rests on the fitted dose curve; in most records, active means well fitted curve in the direction sought with a large enough effect in the repeat runs; inconclusive means weak or mixed curves; inactive means no such curve, though single readings can be large; an effect the other way counts as inactive or inconclusive.
# Experiments:
# [1] = molecular target: Thyrotropin-releasing hormone receptor (Homo sapiens) (UniProt P34981); assay: qHTS assay to identify small molecule agonists of the thyrotropin-releasing hormone receptor (TRHR) signaling pathway (AID 1346891; calls by dose curve;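 further: HEK293 cells expressing TRHR with calcium dye readout; series mostly up to about 58 µM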)
# Sequence of Thyrotropin-releasing hormone receptor (Homo sapiens) (P34981 whole entry, looked up): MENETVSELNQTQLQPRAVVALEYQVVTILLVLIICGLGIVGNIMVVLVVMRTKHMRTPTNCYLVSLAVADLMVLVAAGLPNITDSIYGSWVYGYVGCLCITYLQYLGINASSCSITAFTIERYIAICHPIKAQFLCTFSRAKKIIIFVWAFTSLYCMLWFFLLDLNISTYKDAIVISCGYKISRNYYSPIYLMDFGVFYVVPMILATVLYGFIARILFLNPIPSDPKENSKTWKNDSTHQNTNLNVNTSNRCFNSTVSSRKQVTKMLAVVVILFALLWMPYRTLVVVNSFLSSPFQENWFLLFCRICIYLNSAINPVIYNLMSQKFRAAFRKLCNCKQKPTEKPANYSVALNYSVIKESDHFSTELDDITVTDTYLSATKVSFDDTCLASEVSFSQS
# Summary of the method: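 Agonist-mode calcium mobilisation screen: TRHR-transfected HEK293 cells cultured overnight (18 h), dye-loaded for 2 h at 37 °C, exposed to compounds, and monitored by fluorescence for 3 min.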
# [2] = Human pregnane X receptor (PXR) small molecule agonists, qHTS cell viability counter screen (AID 1346977); further: nearly all actives have a fitted effect of over 50% in size
# Summary of the method: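 Measures live-cell protease fluorescence (CellTiter-Fluor) in PXR-Luc HepG2 cells treated 24hr with compounds at 37C. Cells had 5hr to attach before pin transfer of DMSO solutions.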
# [3] = Caspase-3/7 induction in CHO-K1 cells by small molecules, qHTS cell viability counter screen (AID 1346979); further: nearly all actives have a fitted effect of over 35% in size; further: potency means the concentration at half of the fitted maximal effect
# Summary of the method: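 In the same wells as the caspase read, viability of compound-treated wild-type CHO-K1 cells was assessed using CellTiter-Fluor, added after 16hr at 37C and measured by fluorescence following 1hr further incubation.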
# [4] = Caspase-3/7 induction in CHO-K1 cells by small molecules, qHTS assay (AID 1346980); further: nearly all actives have a fitted effect of over 15% in size
# Summary of the method: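 Wild-type cells were seeded at 1,500 per well and settled 5 hr at 37 C, 5% CO2, then exposed to DMSO-dissolved compounds for 17 hr. Caspase-Glo 3/7 reagent was added, and luminescence was read after 30min at room temperature.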
# [5] = Caspase-3/7 induction in HepG2 cells by small molecules, qHTS cell viability counter screen (AID 1346981); further: series mostly up to about 92 µM; nearly all actives have a fitted effect of over 30% in size
# Summary of the method: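 Treatment of HepG2 cells with DMSO-delivered compounds ran 16 hr at 37 C following a 5-hr pre-incubation of 2,000 cells/well. CellTiter-Fluor fluorescence, read after 1 hr, served as the viability measure in a qHTS format.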
# [6] = molecular target: Nuclear receptor subfamily 1 group I member 2 (Homo sapiens) (UniProt O75469); assay: Human pregnane X receptor (PXR) small molecule agonists, qHTS assay (AID 1346982); further: nearly all actives have a fitted effect of over 35% in size; further: potency means the concentration at half of the fitted maximal effect
# Sequence of Nuclear receptor subfamily 1 group I member 2 (Homo sapiens) (O75469 whole entry, looked up): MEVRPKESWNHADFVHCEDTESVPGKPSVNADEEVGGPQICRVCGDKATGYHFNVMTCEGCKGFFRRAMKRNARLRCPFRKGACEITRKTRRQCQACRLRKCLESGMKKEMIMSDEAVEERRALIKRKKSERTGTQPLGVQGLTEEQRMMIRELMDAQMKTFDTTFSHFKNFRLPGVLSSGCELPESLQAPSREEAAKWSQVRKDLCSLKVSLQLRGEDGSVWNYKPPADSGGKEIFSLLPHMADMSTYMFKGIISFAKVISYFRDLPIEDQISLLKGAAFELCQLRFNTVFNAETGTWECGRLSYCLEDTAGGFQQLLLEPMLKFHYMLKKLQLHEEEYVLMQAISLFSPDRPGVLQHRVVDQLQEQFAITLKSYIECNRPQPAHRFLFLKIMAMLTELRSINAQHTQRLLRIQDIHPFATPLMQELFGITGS
# Summary of the method: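 Stable HepG2 line reporting PXR-mediated CYP3A4 expression via luciferase. Treatment: 24 hr with compounds in DMSO at 37 C. Detection: ONE-Glo luminescence.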
# [7] = molecular target: Cytochrome P450 2D6 (Homo sapiens) (UniProt P10635); assay: Cytochrome P450 Family 2 Subfamily D Member 6 (CYP2D6) small molecule antagonists: luciferase reporter qHTS assay (AID 1671196); further: nearly all actives have a fitted effect of over 50% in size; further: potency means the concentration at half of the fitted maximal effect
# Sequence of Cytochrome P450 2D6 (Homo sapiens) (P10635 whole entry, looked up): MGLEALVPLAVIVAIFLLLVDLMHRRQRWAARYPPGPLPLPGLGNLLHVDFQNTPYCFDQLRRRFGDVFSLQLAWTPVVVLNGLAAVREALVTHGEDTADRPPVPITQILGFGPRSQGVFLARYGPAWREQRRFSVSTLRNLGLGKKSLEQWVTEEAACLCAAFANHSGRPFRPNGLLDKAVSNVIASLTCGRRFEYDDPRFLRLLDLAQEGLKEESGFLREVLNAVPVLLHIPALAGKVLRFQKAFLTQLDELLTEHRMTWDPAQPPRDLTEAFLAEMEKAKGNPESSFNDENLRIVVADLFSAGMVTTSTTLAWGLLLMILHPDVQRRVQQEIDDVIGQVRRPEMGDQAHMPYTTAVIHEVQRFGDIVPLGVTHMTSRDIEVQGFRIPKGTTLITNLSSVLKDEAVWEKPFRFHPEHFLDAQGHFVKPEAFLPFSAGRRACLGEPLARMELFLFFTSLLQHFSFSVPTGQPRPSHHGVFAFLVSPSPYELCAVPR
# Summary of the method: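 Chemicals tested for interference with CYP2D6 activity; proluciferin substrate, NADPH regeneration, 1 h at room temperature, luminescent detection.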
# [8] = molecular target: Cytochrome P450 2C19 (Homo sapiens) (UniProt P33261); assay: Cytochrome P450 Family 2 Subfamily C Member 19 (CYP2C19) small molecule antagonists: luciferase reporter qHTS assay (AID 1671197); further: nearly all actives have a fitted effect of over 65% in size; further: potency means the concentration at half of the fitted maximal effect
# Sequence of Cytochrome P450 2C19 (Homo sapiens) (P33261 whole entry, looked up): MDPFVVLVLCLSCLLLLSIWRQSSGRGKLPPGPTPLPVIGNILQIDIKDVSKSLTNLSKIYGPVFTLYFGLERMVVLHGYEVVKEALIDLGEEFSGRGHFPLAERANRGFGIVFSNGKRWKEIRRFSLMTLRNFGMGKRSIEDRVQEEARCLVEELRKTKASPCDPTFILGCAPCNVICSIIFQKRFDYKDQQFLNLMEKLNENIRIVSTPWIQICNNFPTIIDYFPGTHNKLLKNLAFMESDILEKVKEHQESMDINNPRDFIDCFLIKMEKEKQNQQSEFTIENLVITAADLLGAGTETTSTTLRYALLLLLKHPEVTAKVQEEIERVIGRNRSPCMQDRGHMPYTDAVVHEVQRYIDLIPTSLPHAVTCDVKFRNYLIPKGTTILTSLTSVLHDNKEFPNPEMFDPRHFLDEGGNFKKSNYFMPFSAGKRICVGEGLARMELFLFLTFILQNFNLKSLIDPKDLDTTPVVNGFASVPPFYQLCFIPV
# Summary of the method: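 Quantitative high-throughput screen of the Tox21 library using CYP2C19 with proluciferin substrate. Reaction: NADPH regeneration, 37C, 1 h, after 10 min compound preincubation at room temperature. Readout: luminescence.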
# [9] = molecular target: Cytochrome P450 2C9 (Homo sapiens) (UniProt P11712); assay: Cytochrome P450 Family 2 Subfamily C Member 9 (CYP2C9) small molecule antagonists: luciferase reporter qHTS assay (AID 1671198); further: nearly all actives have a fitted effect of over 50% in size; further: potency means the concentration at half of the fitted maximal effect
# Sequence of Cytochrome P450 2C9 (Homo sapiens) (P11712 whole entry, looked up): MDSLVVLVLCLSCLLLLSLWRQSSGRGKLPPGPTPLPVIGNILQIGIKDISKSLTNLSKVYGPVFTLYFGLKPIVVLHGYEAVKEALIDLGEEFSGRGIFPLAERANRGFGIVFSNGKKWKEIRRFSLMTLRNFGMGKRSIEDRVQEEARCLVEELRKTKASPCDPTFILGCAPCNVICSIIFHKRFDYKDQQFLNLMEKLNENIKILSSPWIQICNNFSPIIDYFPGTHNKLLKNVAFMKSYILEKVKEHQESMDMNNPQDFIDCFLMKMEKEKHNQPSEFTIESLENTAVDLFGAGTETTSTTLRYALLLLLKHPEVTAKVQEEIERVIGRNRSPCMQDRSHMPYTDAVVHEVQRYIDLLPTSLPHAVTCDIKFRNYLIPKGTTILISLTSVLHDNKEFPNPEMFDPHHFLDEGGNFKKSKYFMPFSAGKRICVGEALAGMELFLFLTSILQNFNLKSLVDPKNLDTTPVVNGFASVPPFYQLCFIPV
# Summary of the method: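 CYP2C9 activity was measured with a P450-Glo proluciferin substrate. Enzyme–substrate mix was held with compound for 10 min at room temperature, then NADPH regeneration solution was added for 1 h at 37C. Luciferin product was read as luminescence.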
# [10] = molecular target: Cytochrome P450 1A2 (Homo sapiens) (UniProt P05177); assay: Cytochrome P450 Family 1 Subfamily A Member 2 (CYP1A2) small molecule antagonists: luciferase reporter qHTS assay (AID 1671199); further: nearly all actives have a fitted effect of over 50% in size; further: potency means the concentration at half of the fitted maximal effect
# Sequence of Cytochrome P450 1A2 (Homo sapiens) (P05177 whole entry, looked up): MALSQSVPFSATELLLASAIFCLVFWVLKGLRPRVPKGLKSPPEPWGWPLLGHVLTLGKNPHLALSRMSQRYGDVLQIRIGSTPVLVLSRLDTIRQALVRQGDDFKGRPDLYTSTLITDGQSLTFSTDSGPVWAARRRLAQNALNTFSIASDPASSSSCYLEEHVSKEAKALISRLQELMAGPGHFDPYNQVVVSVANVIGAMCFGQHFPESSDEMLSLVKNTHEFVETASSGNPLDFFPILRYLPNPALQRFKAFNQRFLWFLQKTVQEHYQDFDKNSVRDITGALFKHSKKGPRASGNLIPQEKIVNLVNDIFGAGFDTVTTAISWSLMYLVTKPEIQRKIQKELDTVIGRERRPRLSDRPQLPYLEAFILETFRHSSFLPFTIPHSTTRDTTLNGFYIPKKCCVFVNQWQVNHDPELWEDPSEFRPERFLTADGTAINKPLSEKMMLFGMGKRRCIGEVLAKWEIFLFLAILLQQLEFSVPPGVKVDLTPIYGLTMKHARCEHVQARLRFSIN
# Summary of the method: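 Read-out is luminescence from luciferin detection reagent (20 min) proportional to CYP1A2 activity; compounds in DMSO preincubated 10 min with enzyme and proluciferin substrate, then NADPH regeneration solution, 1 h, room temperature.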
# [11] = molecular target: Voltage-gated inwardly rectifying potassium channel KCNH2 (Homo sapiens) (UniProt Q12809); assay: Human Ether-a-go-go-Related Gene (hERG) channel small molecule antagonists: fluorescence cell-based qHTS assay (AID 1671200)
# Sequence of Voltage-gated inwardly rectifying potassium channel KCNH2 (Homo sapiens) (Q12809 whole entry, looked up): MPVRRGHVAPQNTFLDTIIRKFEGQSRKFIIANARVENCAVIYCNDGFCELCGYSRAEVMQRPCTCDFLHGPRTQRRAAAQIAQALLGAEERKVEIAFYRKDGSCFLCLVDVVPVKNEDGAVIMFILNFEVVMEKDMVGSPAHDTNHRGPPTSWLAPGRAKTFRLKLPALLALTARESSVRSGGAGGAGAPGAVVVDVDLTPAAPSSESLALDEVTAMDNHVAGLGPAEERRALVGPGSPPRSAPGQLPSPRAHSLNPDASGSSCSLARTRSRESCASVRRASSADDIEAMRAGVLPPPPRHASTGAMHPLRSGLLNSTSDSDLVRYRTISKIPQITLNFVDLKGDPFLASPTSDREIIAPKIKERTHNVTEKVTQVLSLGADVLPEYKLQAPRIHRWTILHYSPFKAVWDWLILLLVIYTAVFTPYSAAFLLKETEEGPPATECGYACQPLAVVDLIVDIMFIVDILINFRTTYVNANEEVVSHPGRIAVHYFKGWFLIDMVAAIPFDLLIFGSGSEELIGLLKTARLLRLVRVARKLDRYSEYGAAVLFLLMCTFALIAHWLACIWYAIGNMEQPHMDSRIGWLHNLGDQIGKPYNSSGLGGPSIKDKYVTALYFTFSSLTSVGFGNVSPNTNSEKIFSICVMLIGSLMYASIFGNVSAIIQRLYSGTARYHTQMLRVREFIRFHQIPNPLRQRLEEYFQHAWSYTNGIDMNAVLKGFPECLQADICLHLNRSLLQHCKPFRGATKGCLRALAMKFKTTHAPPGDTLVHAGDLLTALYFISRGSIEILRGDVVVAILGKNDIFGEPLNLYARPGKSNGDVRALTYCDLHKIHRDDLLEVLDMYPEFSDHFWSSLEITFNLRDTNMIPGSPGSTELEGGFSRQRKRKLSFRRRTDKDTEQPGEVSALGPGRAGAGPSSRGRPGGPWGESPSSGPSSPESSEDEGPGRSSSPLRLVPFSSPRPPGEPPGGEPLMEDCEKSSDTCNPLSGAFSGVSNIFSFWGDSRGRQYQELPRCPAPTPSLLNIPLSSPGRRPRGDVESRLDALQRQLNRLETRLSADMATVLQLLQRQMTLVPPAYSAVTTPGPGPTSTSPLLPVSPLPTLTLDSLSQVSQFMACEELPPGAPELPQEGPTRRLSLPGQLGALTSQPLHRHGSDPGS
# Summary of the method: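 Quantitative HTS in hERG-U2OS cells: thallium entry through the channel reports activity, read as continuous 480/540 nm fluorescence over 2 min after stimulus addition.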
# [12] = molecular target: Cytochrome P450 3A4 (Homo sapiens) (UniProt P08684); assay: Cytochrome P450 Family 3 Subfamily A Member 4 (CYP3A4) small molecule antagonists: luciferase reporter qHTS assay (AID 1671201); further: nearly all actives have a fitted effect of over 50% in size; further: potency means the concentration at half of the fitted maximal effect
# Sequence of Cytochrome P450 3A4 (Homo sapiens) (P08684 whole entry, looked up): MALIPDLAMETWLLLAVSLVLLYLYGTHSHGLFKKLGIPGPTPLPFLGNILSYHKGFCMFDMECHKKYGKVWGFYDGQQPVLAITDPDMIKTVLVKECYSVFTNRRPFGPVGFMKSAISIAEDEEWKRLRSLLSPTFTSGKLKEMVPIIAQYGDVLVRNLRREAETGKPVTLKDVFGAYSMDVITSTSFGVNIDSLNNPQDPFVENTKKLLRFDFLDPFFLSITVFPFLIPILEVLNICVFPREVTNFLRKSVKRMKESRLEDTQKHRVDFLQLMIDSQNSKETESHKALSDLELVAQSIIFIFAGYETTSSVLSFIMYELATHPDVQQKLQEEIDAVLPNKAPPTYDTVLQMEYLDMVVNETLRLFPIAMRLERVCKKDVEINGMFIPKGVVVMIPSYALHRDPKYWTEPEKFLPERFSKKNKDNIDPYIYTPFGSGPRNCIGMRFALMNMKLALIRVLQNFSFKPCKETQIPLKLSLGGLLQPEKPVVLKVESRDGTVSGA
# Summary of the method: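 Inhibition of CYP3A4 is measured as loss of light: the enzyme converts a proluciferin substrate to luciferin, detected luminescently. Reaction ran 1 h at room temperature with NADPH regeneration after a 10 min compound preincubation.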
# [13] = Caspase-3/7 induction in HepG2 cells by small molecules, qHTS assay (AID 1346978); further: nearly all actives have a fitted effect of over 15% in size
# Summary of the method: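 Wild-type HepG2 cells (2,000/well) were settled 5 h at 37 C, 5% CO2, then exposed to compounds in DMSO for 17 h. Caspase-3/7 activity was read by luminescence 30 min after adding Caspase-Glo 3/7 reagent at room temperature.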
# [14] = molecular target: Nuclear receptor subfamily 1 group I member 2 (Rattus norvegicus) (UniProt Q9R1A7); assay: Rat pregnane X receptor (rPXR) activation by small molecules, qHTS assay (AID 1346983); settings: rPXR luciferase reporter cells, One-Glo luminescence, 24 h; max activation: hits give high values; further: nearly all actives have a fitted effect of over 20% in size
# Sequence of Nuclear receptor subfamily 1 group I member 2 (Rattus norvegicus) (Q9R1A7 whole entry, looked up): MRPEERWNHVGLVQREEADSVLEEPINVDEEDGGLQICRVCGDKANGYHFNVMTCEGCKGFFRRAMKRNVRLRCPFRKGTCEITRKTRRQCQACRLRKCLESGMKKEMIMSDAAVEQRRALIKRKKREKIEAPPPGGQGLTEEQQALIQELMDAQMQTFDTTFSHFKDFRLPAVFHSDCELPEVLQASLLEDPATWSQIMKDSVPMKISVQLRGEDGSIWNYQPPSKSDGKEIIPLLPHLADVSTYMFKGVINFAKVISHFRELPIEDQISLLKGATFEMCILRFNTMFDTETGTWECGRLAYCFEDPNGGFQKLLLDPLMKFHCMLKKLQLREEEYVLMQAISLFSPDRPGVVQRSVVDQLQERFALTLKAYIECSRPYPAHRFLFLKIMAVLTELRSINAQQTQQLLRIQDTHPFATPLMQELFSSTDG
# Summary of the method: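 Cell-based rPXR luciferase reporter assay, 2,000 cells per well, rested 5hr at 37 C before compound addition in DMSO, then 24 hr at 37 C. One-Glo reagent was added and luminescence read after 30 min at room temperature.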
# [15] = molecular target: Nuclear receptor subfamily 1 group I member 2 (Homo sapiens) (UniProt O75469); assay: CYP3A4 induction through human pregnane X receptor (PXR) by small molecules, qHTS assay (AID 1346984); further: nearly all actives have a fitted effect of over 40% in size
# Summary of the method: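 After 24 h at 37C with compound, DPX-2 cells (HepG2, co-transfected PXR response element and CYP3A4 promoter-luciferase) got 3uM final P450-Glo Luciferin-IPA for 3 h; One-Glo luminescence followed.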
# [16] = molecular target: Nuclear receptor subfamily 1 group I member 2 (Homo sapiens) (UniProt O75469); assay: Human pregnane X receptor (PXR) activation by small molecules, qHTS assay (AID 1346985); further: nearly all actives have a fitted effect of over 40% in size
# Summary of the method: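 DPX-2 cells (HepG2 co-transfected with a PXR response element and a CYP3A4-promoter luciferase construct) were seeded at 2,000 per well, rested 5 hr at 37C, then exposed to DMSO-dissolved compounds for 24 hr. Activation was read as luciferase luminescence.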
SMILES,Potency [1],Potency [2],Potency [3],outcome [4],Potency [5],Potency [6],Potency [7],Potency [8],Potency [9],Potency [10],Potency [11],Potency [12],Potency [13],max activation [14],Potency [15],Potency [16],caspase activation [13],activation [6]
COc1ccc(Nc2ccc(OC)cc2)cc1,inactive,inactive,inactive,inactive,inactive,24.8 µM (active),36.2 µM (active),2.29 µM (active),16.2 µM (active),18.2 µM (active),inactive,18.2 µM (active),,,,,,
FC(F)(F)C(Cl)(Cl)Cl,inactive,inactive,inactive,,inactive,inactive,inactive,inactive,inactive,,,inactive,,,,,,
CC(=O)OC(C)OC(C)=O,inactive,,inactive,inactive,inactive,inactive,inactive,inactive,inactive,,inactive,inactive,inactive,,,,,
NC1=NCC2c3ccccc3Cc3ccccc3N12 (stereo not drawn),inactive,,inactive,inactive,inactive,,,,,,,,inactive,0.173%,,,,
Cc1cc2c(s1)Nc1ccccc1N=C2N1CCN(C)CC1,inactive,,7.5 µM (active),inactive,,inactive,inactive,inactive,inactive,inactive,inactive,inactive,inactive,-3.7%,inactive,inactive,,
COc1ccc(S(=O)(=O)Nc2nnc(CC(C)C)s2)cc1,inactive,inactive,inactive,,inactive,inactive,inactive,,9.77 µM (active),,,inactive,,-1.31% and -1.74%,inactive,inactive,,
CCCCCCCCOC(=O)CCCCCCCCC(=O)OCCCCCCCC,inactive,inactive,inactive,inactive,inactive,inactive,inactive,inactive,inactive,inactive,inactive,inactive,,,,,,
CC1=C(O)C(=O)OC1C (stereo not drawn),inactive,,inactive,inactive,inactive,inactive,inactive,inactive,inactive,inactive,,inactive,inactive,,,,,
OC[C@H]1O[C@@H](O[C@H]2[C@H](O)[C@@H](O)[C@H](O)O[C@@H]2CO)[C@H](O)[C@@H](O)[C@H]1O,inactive,,inactive,inactive,inactive,inactive,inactive,inactive,inactive,inactive,inactive,inactive,inactive,,,,,
OCC(CBr)(CBr)CBr,inactive,inactive,inactive,inactive,inactive,,inactive,inactive,,inactive,,inactive,,,,,,
C=O,inactive,,inactive,inactive,inactive,,,,,,inactive,,inactive,-2.05%,,,,
CC(C)CC(=O)OCc1ccccc1,inactive,,inactive,inactive,inactive,,inactive,inactive,inactive,inactive,inactive,inactive,inactive,,,,,
O=c1[nH]cnc2c1ncn2[C@@H]1O[C@H](CO)[C@@H](O)[C@H]1O,inactive,inactive,1.06 µM (active),inactive,inactive,inactive,inactive,,inactive,inactive,inactive,inactive,,-2.07%,inactive,inactive,,
Cc1ccc(C=O)s1,inactive,,inactive,inactive,inactive,inactive,inactive,inactive,inactive,,inactive,inactive,inactive,,,,,
C1CSCCS1,,,inactive,,,27.1 µM (active),,inactive,inactive,,inactive,inactive,inactive,,,,,
O=C(O)c1cccc(Cl)c1Cl,,inactive,inactive,inactive,inactive,inactive,,inactive,inactive,,inactive,inactive,inactive,,,,,
CC(C)=CCC[C@](C)(O)[C@@H]1CC=C(C)CC1,,,,inactive,inactive,inactive,,5.03 µM (active),31.7 µM (active),39.9 µM (active),,,inactive,,,,,
NCCC(O)(P(=O)(O)O)P(=O)(O)O,,,inactive,inactive,inactive,inactive,inactive,inactive,inactive,24.5 µM (active),inactive,inactive,inactive,-0.383%,inactive,inactive,,
Cc1cc2nc(N)sc2cc1C,,inactive,inactive,inactive,inactive,27.6 µM (active),32 µM (active),28.5 µM (active),35.9 µM (active),1.14 µM (active),inactive,25.4 µM (active),,,,,,
CN(C)C(=O)NC1(c2ccccc2)CCN(CCC[C@]2(c3ccc(Cl)c(Cl)c3)CCCN(C(=O)c3ccccc3)C2)CC1,,,,,,,3.79 µM (active),,,inactive,,,,,,,1.95% [at 19 µM],-0.297% [at 19 µM]

# — PubChem BioAssay (Tox21)
